Consider 35 compounds from PubChem BioAssay.

The target of this experiment is Calmodulin-1 (Homo sapiens) (UniProt P0DP23). As to the kind of experiment: CALM1 binders on microarrays, EGTA buffer, profiling panel, biochemical, small-molecule microarray, Cy5-labelled CALM1 (AID 1111).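 Note: labelled calmodulin applied in Tris saline Tween buffer holding calcium plus EGTA and DTT.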 To be noted: Cy5-CALM1 binding fluorescence, higher = more signal.
For the compound `CO[C@H]1O[C@H](CO)[C@@H](OC(=O)Nc2ccc3c(c2)OCO3)[C@H](OC(=O)Nc2ccc3c(c2)OCO3)[C@@H]1OC(=O)Nc1ccc2c(c1)OCO2`, the composite z-score is 1.88.

`CCOC(=O)C[C@H]1[C@H](OC(=O)c2ccccc2-c2ccccc2)[C@@H](NC(=O)c2ccc3ccccc3c2)c2cc(OCCCO)ccc2N1C(=O)c1ccccc1` gave a composite z-score of -0.09.

As for `CC(C)[Si]1(C(C)C)OCc2cc(-c3ccc(-c4ccc(Cl)c(Cl)c4)o3)nc(-c3ccccc3)c21`, the composite z-score is -0.856.

With `COc1ccc([C@H]2OC[C@@H]3C[C@H](Cc4ccccc4)C(=O)N32)cc1`, the composite z-score was 0.106.

In turn, `COC(=O)C(CC#Cc1ccc2c(c1)[C@]1(C(=O)N2)[C@H](c2ccc(O)cc2)N2[C@H](c3ccccc3)[C@H](c3ccccc3)OC(=O)[C@H]2[C@@H]1C(=O)NC[C@H](O)c1ccccc1)C(=O)OC` displayed a composite z-score of 0.175.

In turn, `CC(=O)N1CC2(CC2)CC1c1ccccc1` (stereo not given) gave a composite z-score of 0.107.

`COc1ccc([Si](C)(C)[C@@H]2[C@@H](CC(=O)N3CCC[C@H]3CO)O[C@]3(C(=O)N(Cc4cccc(N5C(=O)COc6ccccc65)c4)c4ccccc43)[C@H]2C)cc1`: the composite z-score worked out at 1.49.

As for `O=c1cccc(-c2ccc([N+](=O)[O-])cc2)o1`, the composite z-score is -0.273.

In turn, `N[C@@H](Cc1ccccc1)C(=O)NCc1cn(Cc2ccccc2)nn1` displayed a composite z-score of -0.761.

Regarding `O=C1C2C=CC(C(O)c3cccc(O)c3)N(Nc3ccc([N+](=O)[O-])cc3)C2C(=O)N1c1ccccc1` (stereo not given), the composite z-score is 0.0968.

The compound `CC(C)c1ccc(NN2C(C(O)c3ccc(F)cc3)C=CC3C(=O)N(c4ccccc4)C(=O)C32)cc1` (stereo not given) came in with a composite z-score of 1.24.

In the case of `C=CC[C@@H](OC(=O)Nc1ccc(SC)cc1)c1ccc(O)c(F)c1`, the composite z-score was -0.818.

For `COc1cc2c(cc1O)C(C1CC1)N(C)CC2` (stereo not given), the composite z-score is -1.01.

`O=C1CS(=O)(=O)C(c2cccc([N+](=O)[O-])c2)N1c1ccccc1` (stereo not given) showed a composite z-score of 0.0568.

Take `COC(=O)[C@@H]1N=C(c2ccc(OCCCO)cc2)O[C@@H]1c1ccccc1`: the composite z-score was -0.494.

In turn, `O=C1NC(=O)C2C1C=CC(C(O)c1ccco1)N2Nc1ccc(Cl)cc1Cl` (stereo not given) registered a composite z-score of 0.317.

As to `COc1ccc([Si](C)(C)[C@@H]2[C@@H](CCO)O[C@]3(C(=O)N(Cc4cccc(NC(=O)[C@H](C)O)c4)c4ccccc43)[C@H]2C)cc1`, the composite z-score was 0.953.

For the compound `CCCN1C(=O)[C@]2(Cc3ccccc31)N=C(c1ccc(OCCCO)cc1)O[C@@H]2c1ccccc1`, the composite z-score is 1.98.

Compound `CN(C)C(=O)[C@@]1(Cc2ccccc2)N=C(c2ccc(OCCCO)cc2)O[C@H]1c1ccccc1` came in with a composite z-score of 1.58.

Consider `COCCOC(=O)N1C(=O)[C@@]2(c3cc(C#CC4(O)CCCCCC4)ccc31)[C@H](c1ccc(O)cc1)N1[C@H](c3ccccc3)[C@H](c3ccccc3)OC(=O)[C@H]1[C@@H]2C(=O)N1CCN(c2ncccn2)CC1`, for which the composite z-score amounted to 1.83.

In turn, `COc1ccc(CCNC(=O)[C@@]2(Cc3ccccc3I)c3ccccc3C(=O)N(C3CCCCC3)[C@H]2c2ccc(CO)cc2)cc1` had a composite z-score of 0.902.

`CCOC(=O)C=Cc1cccc(C)c1O` returned a composite z-score of -0.122.

For the compound `C=CCC(OC(C)=O)[C@@H]1[C@@H](N(Cc2ccc(-c3cccc(C(F)(F)F)c3)o2)C(=O)Cc2ccc(OC)cc2)c2cc(OCCCO)ccc2N1C(=O)c1ccc(-c2ccccc2)cc1` (stereo not given in full), the composite z-score is -0.364.

In turn, `O=C1[C@H]2C=C(I)[C@H](C[C@@H]2OCCOCCO)[C@@]12CO2` had a composite z-score of -0.315.

As for `C#Cc1cc2ccccc2oc1=O`, the composite z-score was -1.07.

`O=C(Cc1ccccc1)[C@H]1C2C=CCCC(c3ccccc3)=C2CN1Cc1ccccc1` (stereo not given in full): the composite z-score is -0.185.

`O=C1O[C@@H](c2ccccc2)[C@@H](c2ccccc2)N2[C@@H](c3ccc(OCCO)cc3)[C@]3(C(=O)Nc4ccc(C#CC5=CCCCC5)cc43)[C@@H](C(=O)NC[C@H](O)c3ccccc3)[C@H]12` showed a composite z-score of 1.25.

With `COc1cc2c(cc1O)C(C1CC1)N(Cc1cccc(OC(F)(F)F)c1)CC2` (stereo not given), the composite z-score is -1.67.

The compound `[N-]=[N+]=NCc1ccccc1[C@@H]1OC(c2ccc(OCCCO)cc2)=N[C@]1(CCS(=O)(=O)c1ccccc1)C(=O)O` had a composite z-score of 0.678.

The compound `[N-]=[N+]=NCc1ccccc1[C@H]1OC(c2ccc(OCCCO)cc2)=N[C@@]1(Cc1ccccc1N=[N+]=[N-])C(=O)NCC(O)CO` (stereo not given in full) came in with a composite z-score of 1.33.

On to `COCCOC(=O)N1C(=O)[C@@]2(c3ccccc31)[C@H](C(=O)NC[C@H](O)c1ccccc1)[C@H]1C(=O)O[C@H](c3ccccc3)[C@H](c3ccccc3)N1[C@@H]2c1ccc(O)cc1`, for which the composite z-score was found to be 0.573.

Consider `O=C1OCCC/C=C\[C@H]2OC34C=CCN(c5ccc6ccccc6c5)C(=O)[C@H]3N(CCO)C(=O)[C@@H]4C12` (stereo not given in full), for which the composite z-score turned out to be 0.0755.

With `CCOC(=O)C[C@H]1[C@H](OC(=O)Cc2ccc3c(c2)OCO3)[C@@H](NC(=O)c2ccc3ccccc3n2)c2cc(OCCCO)ccc2N1C(=O)c1ccc2ccccc2n1`, the composite z-score is 0.509.

In the case of `CC[C@@H]1C=C(C(=O)O)[C@H](c2ccccc2)N1S(=O)(=O)c1ccc(C)cc1`, the composite z-score is 1.6.

`CC(C)N1C(=O)C[C@@](C(=O)O)(c2ccc([N+](=O)[O-])cc2)[C@H]1c1ccc(CO)cc1` displayed a composite z-score of 0.233.
